Rows were chosen to be rich in hits. Some 17% of all compounds tested hit in one or more screens of this group.
TDP1 cell CPT – growth inhibition of DT40 Tdp1-/-;hTDP1 cells with camptothecin (screen for TDP1 inhibitors); chicken DT40 Tdp1-/-;hTDP1 cells + 20 nM CPT, ATP luminescence, 48 h; Potency, µM (highest dose often 46.2 µM), inactives show top-dose activity change, negative = growth inhibition, actives largely listed as inhibitors; 12% of 420,000 active; further: on the % scale 0 is the no-effect control and ±100 the full control effect; nearly all actives have a fitted effect of over 55% in size
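Chicken DT40 Tdp1-/- cells complemented with human TDP1, 400 cells/well, exposed to compounds plus 20 nM camptothecin for at least 48 h at 37 C; viability read as ATP content by CellTiter-Glo luminescence.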
TGFb inhibitor – inhibitors of TGF-b signaling | Potency, µM (series often up to 46.1 µM), for inactives: at the highest dose activity, negative = inhibition, most hits filed as inhibitors | HepG2 CAGA-GFP TGF-b/SMAD3 reporter, GFP fluorescence, 18 h; TGF-beta stimulated, 500 pg/mL final | 1.2% of 410,000 active; further: on the % scale 0 is the no-effect control and ±100 the full control effect; nearly all actives have a fitted effect of over 65% in size
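TGF-beta reporter screen: HEPG2 CAGA-GFP, 1% FBS, 500 pg/mL TGF-beta final, 18 h; per-cell GFP summed per well; curves fitted and categorized by class.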
TDP1 cell noCPT – qHTS for Inhibitors of human tyrosyl-DNA phosphodiesterase 1 (TDP1): qHTS in cells in absence of CPT; DT40 Tdp1-/- hTDP1 cells, no CPT, ATP luminescence, 48 h; Potency, µM (series often up to 46.2 µM), without a hit: at the top dose activity change, negative = growth inhibition, usual class: inhibitors; 15% of 420,000 active; AID 686978, 2013; further: on the % scale 0 is the no-effect control and ±100 the full control effect; nearly all actives have a fitted effect of over 55% in size
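No-CPT arm: Tdp1-/-;hTDP1 DT40 cells (400/well) plus compounds, incubated ≥48 hr at 37 °C. Readout CellTiter-Glo luminescence.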
ATXN viability – cell viability loss in ATXN counter-screen. Potency, µM (doses to about 56.7 µM), actives largely listed as cytotoxic. S2 cells (HEK-293 line with an ATXN2-luciferase reporter) viability, CellTiter-Fluor protease fluorescence, 24 h. 0.49% of 400,000 active; further: nearly all actives have a fitted effect of over 40% in size
ATXN2 expr inh – reduces ATXN2 reporter expression in HEK-293 cells | Potency, µM (series often up to 57 µM), for the others: at the top dose activity change, negative = inhibition, most hits filed as inhibitors | 0.72% of 360,000 active | HEK-293 ATXN2-luciferase reporter, luminescence, 24 h; further: on the % scale 0 is the no-effect control and ±100 the full control effect; nearly all actives have a fitted effect of over 55% in size
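qHTS (up to 57 uM final) was run with 24 h compound exposure of reporter cells at 37 °C. Each well was multiplexed: SteadyGlo luminescence measured ATXN2-luciferase expression after a fluorogenic Gly-Phe-AFC viability readout (25 uM final).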
HepG2 viability – HepG2 cytotoxicity, counter-screen for TGF-b inhibitors | HepG2 CAGA-GFP viability, ATP luminescence, 18 h | Potency, µM (highest dose often 46.1 µM), without a hit: top-dose activity change, negative = cytotoxicity, hits mostly cytotoxic | 0.76% of 410,000 active | AID 588856
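CellTiter-Glo luminescence gave cytotoxicity after 18 hours at 37 degrees C. The cells were HepG2 CAGA-GFP in 1% FBS DMEM, stimulated with 500 pg/mL TGF-beta after compound addition. %Activity was normalised to no-cell wells (complete cell-killing) and DMSO (no toxicity), and curves were fitted and classified.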
* hit, by the source's call; [ ] = remark or other dose. The call rests on the fitted dose curve; in most records, active means well fitted curve in the direction sought with a large enough effect; inconclusive means small, poorly fitted or top-dose-only effect, or another doubt; inactive means no such curve, though single readings can be large; an effect the other way counts as inactive or inconclusive. Potency means the concentration at half of the fitted maximal effect.

`Cc1ccc(CCNC(=O)c2ccc(CSCc3ccc(C)cc3)o2)cc1` gave TDP1 cell CPT inconclusive, TGFb inhibitor inconclusive, TDP1 cell noCPT inconclusive and HepG2 viability -21%.
Cc1c(CN2CCC(C(=O)Nc3ccc(Oc4ccccc4)nc3)CC2)cnn1C was read as TDP1 cell CPT 11%, TGFb inhibitor -1%, TDP1 cell noCPT 14%, ATXN viability inactive, ATXN2 expr inh -1% and HepG2 viability 1%.
O=C(Nc1ccccc1)c1ccc(-n2nncc2-c2ccccc2)cc1 was read as TDP1 cell CPT 10µM*, TGFb inhibitor 14%, TDP1 cell noCPT inconclusive and HepG2 viability -2%.
For C#CC(=O)N(c1cc(OC)ccc1OC)C(C(=O)NC1CCCC1)c1cccs1 (centres undefined) the results were TDP1 cell CPT 2.3µM*, TGFb inhibitor inconclusive, TDP1 cell noCPT 2.1µM*, ATXN viability 32µM*, ATXN2 expr inh inconclusive and HepG2 viability -83%.
For O=C(CNC(=O)c1ccc(Br)cc1)c1ccc(Br)cc1 the results were TDP1 cell CPT -4%, TGFb inhibitor 0%, TDP1 cell noCPT 12%, ATXN viability inconclusive, ATXN2 expr inh -15% and HepG2 viability -12%.
For OC1(c2cccc(C(F)(F)F)c2)CCN(c2ncnc3c2[nH]c2ccccc23)CC1 the results were TDP1 cell CPT 23µM*, TGFb inhibitor inconclusive, TDP1 cell noCPT 21µM*, ATXN viability inconclusive, ATXN2 expr inh 27% and HepG2 viability -53%.
For O=C1CC(c2ccccc2)Oc2cc(O)ccc21 (centres undefined) the results were TDP1 cell CPT 7%, TGFb inhibitor 0%, TDP1 cell noCPT 4%, ATXN viability inactive, ATXN2 expr inh 33% and HepG2 viability -19%.
COc1c(Cl)cc2c([nH]c3cnccc32)c1NC(=O)c1cccnc1C was read as ATXN2 expr inh 2%.
Screening O=C(NCCCN1CCN(c2ccc(F)cc2)CC1)C1CCCN(c2ncnc3c2nc2n3CCCCC2)C1 (centres undefined) returned TDP1 cell CPT inconclusive, TGFb inhibitor -25%, TDP1 cell noCPT 8.2µM*, ATXN viability inconclusive, ATXN2 expr inh inconclusive and HepG2 viability -23%.
Screening Cc1ccc(N2C(=O)[C@@H]3C(C(=O)CCN4C(=O)c5ccccc5C4=O)=NN[C@@H]3C2=O)cc1 returned TDP1 cell CPT 0%, TGFb inhibitor 0%, TDP1 cell noCPT 1%, ATXN viability inactive, ATXN2 expr inh -11% and HepG2 viability -11%.
O=C(COc1ccc(Br)cc1)Nc1ccc(N2CCOCC2)cc1N1CCOCC1 was read as TDP1 cell CPT -23%, TGFb inhibitor -2%, TDP1 cell noCPT -3%, ATXN viability inactive, ATXN2 expr inh -3% and HepG2 viability -33%.
`C[C@H](NC(=O)c1nc[nH]c1C(=O)N1CCN(c2ccccc2)CC1)C(=O)OCc1ccccc1` gave TDP1 cell CPT 18µM*, TGFb inhibitor -20%, TDP1 cell noCPT inconclusive, ATXN viability inactive, ATXN2 expr inh -7% and HepG2 viability -25%.
`Cc1[nH]n(-c2ccccc2)c(=O)c1C(c1cc(Cl)ccc1O)c1c(C)[nH]n(-c2ccccc2)c1=O` gave TDP1 cell CPT -19%, TGFb inhibitor 7.9µM*, TDP1 cell noCPT inconclusive and HepG2 viability -62%.
Screening COc1ccc(C2=Nc3ccccc3N(C(=O)c3ccc4ncccc4c3)C2C(=O)NC(C)(C)C)cc1 (centres undefined) returned TDP1 cell CPT 13µM* and TDP1 cell noCPT 23µM*.
For COc1ccc(Nc2nc3ccccc3n3c(N)nnc23)cc1 the results were TDP1 cell CPT inconclusive, TGFb inhibitor 5%, TDP1 cell noCPT inconclusive, ATXN viability inactive, ATXN2 expr inh 2% and HepG2 viability -24%.
Screening CCC(=O)c1ccc(N2CCN(C(=O)c3ccc(F)cc3)CC2)c(F)c1 returned TDP1 cell CPT 21µM*, TGFb inhibitor -26%, TDP1 cell noCPT 10µM*, ATXN viability inactive, ATXN2 expr inh 4% and HepG2 viability -2%.
Screening CCCCCN(CCCOC)C(=O)C(CCC(=O)O)NC(=O)c1ccc(Cl)c(Cl)c1 (centres undefined) returned ATXN viability inactive and ATXN2 expr inh 6%.
Cc1cc(NC(=O)COC(=O)CNS(=O)(=O)c2c(F)cc(F)cc2Br)no1 was read as TDP1 cell CPT -9%, TGFb inhibitor -8%, TDP1 cell noCPT -5%, ATXN viability inconclusive, ATXN2 expr inh -6% and HepG2 viability -18%.
For CCc1ccc(NC(=O)c2ccc3c(O)c(S(=O)(=O)c4ccc(Cl)cc4)c(=O)[nH]c3c2)cc1 the results were TDP1 cell CPT -1%, TGFb inhibitor 6%, TDP1 cell noCPT 14% and HepG2 viability 3%.
For Cc1ccc(S(=O)(=O)NCCCCCCNS(=O)(=O)c2ccc(C)cc2)cc1 the results were TDP1 cell CPT inconclusive, TGFb inhibitor inconclusive, TDP1 cell noCPT 23µM*, ATXN viability inactive and HepG2 viability -32%.
Screening O=C(O)C(Cc1cn[nH]n1)=NO returned TDP1 cell CPT 1%, TGFb inhibitor -7%, TDP1 cell noCPT -14%, ATXN viability inactive and HepG2 viability 6%.
